Bioassay records: PubChem BioAssay, National Center for Advancing Translational Sciences (NCATS)
RORgamma inh = blocks mouse ROR gamma transcriptional activity; Potency, µM (series often up to 53.6 µM), for the others: at the highest dose activity change, negative = inhibition, usual class: inhibitors; AID 2551; P51450; actives 5.4% (n = 310,000); Drosophila S2 Gal4-RORgamma UAS-luciferase reporter, 20 h; also: potency is read from the fitted curve at half-maximal effect; nearly all actives have a fitted effect of over 60% in size
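Using a luciferase readout, inhibitors were identified by reduced reporter activity in Drosophila cells coexpressing a copper-inducible Gal4–ROR gamma fusion and UAS-driven Photinus luciferase, incubated 20 hr after 700 uM copper sulfate.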
VP16 counter = inhibits Gal4-VP16 luciferase reporter, ROR gamma counter-screen. Drosophila S2 Gal4-VP16 UAS-luciferase, luminescence, 20 h. Potency, µM (top dose mostly 53.6 µM), for inactives: top-dose activity, negative = inhibition, usual class: inhibitors. actives 3.5% (n = 310,000). AID 2546;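 also: Gal4-VP16 expression switched on by copper sulfate through the metallothionein promoter; potency is read from the fitted curve at half-maximal effect; nearly all actives have a fitted effect of over 50% in size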
TSHR antag = antagonists of human thyroid stimulating hormone receptor. TSHR-expressing cells, TSH-stimulated cAMP HTRF, 2 h; hits give low values. activity change, negative = inhibition, % at 11.5 µM. actives 0.2% (n = 330,000);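 active = activity change below a set negative limit, meaning inhibition stronger than a set level, cut at about -70% in these data; inconclusive = activity change between two set negative limits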
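Antagonism was scored as loss of TSH-driven cAMP in TSHR cells, stimulated with 4nM TSH (EC80) for 2 hours at 37 deg C and detected by homogeneous HTRF competition immunoassay.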
ELG1 DNA repair = blocks ELG1-dependent DNA repair in HEK293T cells | HEK293T ELG1-luciferase reporter, luminescence, 16 h; DNA damage induced by 5-fluorouridine | Potency, µM (doses to about 46.1 µM), for the others: at the top dose activity change, negative = inhibition, usual class: inhibitors | actives 2.3% (n = 330,000); also: potency is read from the fitted curve at half-maximal effect; nearly all actives have a fitted effect of over 55% in size
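Cells (2,000 per well) received 5-fluorouridine plus test compound or DMSO and were incubated 16 hr at 37 °C, 5% CO2. Luciferase activity was read by luminescence 30 min after ONE-Glo addition; signal suppression marked inhibition of damage-induced ELG1 function.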
B2AR arrestin = recruits beta-arrestin to the human beta2-adrenergic receptor; beta-arrestin recruitment to beta2AR, cell-based reporter; P07550; Potency, µM (top dose mostly 46.1 µM), inactives show at the highest dose activation, usual class: activators; actives 0.02% (n = 330,000);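 also: potency is read from the fitted curve at half-maximal effect; 0% = DMSO controls and full agonism = EC100 isoproterenol or metaproterenol; nearly all actives have a fitted effect of over 65% in size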
The depositor's hits bear a star. In the library only some 7.5% were active in any assay of this set; here they are far more common. Unless noted, calls follow the shape of the dose curve; as a rule, active = well fitted curve in the direction sought with a large enough effect; inconclusive = small, poorly fitted or top-dose-only effect, or another doubt; inactive = no such curve, though single readings can be large; an effect the other way counts as inactive or inconclusive. Unless noted, % is scaled to controls: 0 for no effect and ±100 for the full control effect.

For CCOC(=O)C1(Cc2cccc(OC)c2)CCN(Cc2cccnc2)CC1 the results were RORgamma inh 11µM*, VP16 counter -18%, TSHR antag -23, ELG1 DNA repair inconclusive and B2AR arrestin 0%.
CCCCNC(=S)NNC(=O)CCn1nc(C)c(Br)c1C was read as RORgamma inh 0.63µM*, VP16 counter 2.8µM*, TSHR antag 5, ELG1 DNA repair -10% and B2AR arrestin inconclusive.
Screening Cc1n[nH]c(=S)n1/N=C/c1ccccc1 returned RORgamma inh inconclusive, VP16 counter inconclusive, TSHR antag 7, ELG1 DNA repair inconclusive and B2AR arrestin -1%.
Screening COCCNc1nc(C)nc2c1nc(-c1ccccc1)n2CCCN1CCCCC1C (stereo not given) returned RORgamma inh 2% and VP16 counter 0%.
Screening Cc1ccc2cc(/C=N/Nc3nc4ccccc4[nH]3)c(Cl)nc2c1 returned RORgamma inh 4.5µM*, VP16 counter 1.3µM*, TSHR antag 5, ELG1 DNA repair inconclusive and B2AR arrestin -1%.
Screening COC(=O)[C@H](CCCN=C(N)N)NC(=O)CCCc1c(-c2ccccc2)[nH]c2c(F)cc(F)cc12 returned RORgamma inh 2% and VP16 counter -9%.
CC(C)C[C@@H](CC(=O)N[C@H](CC(=O)N[C@@H]1CCCC[C@H]1C(=O)N[C@H](CC(=O)N[C@@H](CCC(=O)O)CC(=O)O)CC(C)C)C(C)C)NC(=O)[C@@H]1CCCC[C@H]1N was read as RORgamma inh 6% and VP16 counter 5%.
For CCn1cc(C(=O)NCCc2ccccc2)c(=O)c2cc(S(=O)(=O)N(C)C)ccc21 the results were RORgamma inh -1%, VP16 counter 3%, TSHR antag -7, ELG1 DNA repair 5% and B2AR arrestin 1%.
For COC(=O)c1c(NC(=O)COC(=O)C2CCC2)sc(C)c1C the results were TSHR antag -2, ELG1 DNA repair 10% and B2AR arrestin 0%.
Screening Cc1ccc(C(=O)Nc2nnc(NC(=S)Nc3ccccc3)s2)cc1 returned RORgamma inh 0.28µM*, VP16 counter 1.1µM*, TSHR antag -8, ELG1 DNA repair inconclusive and B2AR arrestin 0%.
Screening COC(=O)c1ccc(C(=O)OC)c(NC(=O)C2CCCO2)c1 (stereo not given) returned TSHR antag -5, ELG1 DNA repair 11% and B2AR arrestin 0%.
For CCOC(=O)c1c(C)n(-c2ccc(C)cc2)c2c(C(C(C)=O)C(=O)O)c(Br)c(O)c(O)c12 (stereo not given) the results were RORgamma inh -2%, VP16 counter -8%, TSHR antag 13, ELG1 DNA repair -16% and B2AR arrestin 0%.
For CCc1cccc(C)c1NC(=S)NCc1ccc2c(c1)cc(C)n2C the results were RORgamma inh 5.6µM*, VP16 counter 7.9µM*, TSHR antag 1, ELG1 DNA repair -2% and B2AR arrestin 0%.
For CCc1ccc(/C=C/C(=O)c2c(C)cc(C)[nH]c2=O)cc1 the results were RORgamma inh inconclusive, VP16 counter inconclusive, TSHR antag 11, ELG1 DNA repair 21µM* and B2AR arrestin 0%.
For COc1ccc(NC(=O)Cn2nnc(C(=O)NCc3cccs3)c2N)c(OC)c1 the results were RORgamma inh -19%, VP16 counter -16%, TSHR antag -132*, ELG1 DNA repair inconclusive and B2AR arrestin 0%.
`CCn1c(-c2cc(-c3cccc(OC)c3)nc3ccccc23)n[nH]c1=S` gave RORgamma inh 5µM*, VP16 counter inconclusive, TSHR antag -12, ELG1 DNA repair -5% and B2AR arrestin -1%.
For O=C(CN(Cc1ccccc1)S(=O)(=O)c1ccccc1)N/N=C/c1ccc2c(c1)OCO2 the results were RORgamma inh 37%, VP16 counter 0.89µM*, TSHR antag -7, ELG1 DNA repair -11% and B2AR arrestin 5%.
Screening N#C/C(=C(/O)c1ccco1)c1nc2ccccc2s1 returned RORgamma inh inconclusive, VP16 counter -11%, TSHR antag -22, ELG1 DNA repair inconclusive and B2AR arrestin 0%.
